Test results reported in PubChem BioAssay (EPA / NIEHS).
Values joined by “and” are separate entries in the source; they are usually repeats but may differ in a detail not shown here. Identical values can stand only once. Records with an inconclusive call do not appear. A structure can be active in one record and inactive in another. Active and inactive are the calls of the source. Rule for the calls, unless noted: active = hit-call score of the fitted dose curve at least 0.9, where 1 is the maximum; inconclusive = response in the unintended direction; inactive = score below 0.9.

What was measured:
[1] = read-out: UDP glucuronosyltransferase (UGT1A1), UGT1A1 (gene 54658); test: LTEA_HepaRG_UGT1A1: Life Technologies and Expression Analysis (LTEA) Assay for UDP glucuronosyltransferase (UGT1A1) using HepaRG (AID 2283538; active = hit-call score of the fitted dose curve at least 0.9, where 1 is the maximum; inactive = score below 0.9); details: mRNA level, 48 h; actives raise or lower the signal
Summary of the method: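 mRNA induction or loss of UGT1A1, by TaqMan qRT-PCR, in duplicate HepaRG wells after 48 h exposure to half-log dilutions topping at 100 uM; DMSO (0.5%) served as baseline.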

[2] = read-out: UDP glucuronosyltransferase (UGT1A6), UGT1A6 (gene 54578); test: LTEA_HepaRG_UGT1A6: Life Technologies and Expression Analysis (LTEA) Assay for UDP glucuronosyltransferase (UGT1A6) using HepaRG (AID 2283539; active = hit-call score of the fitted dose curve at least 0.9, where 1 is the maximum; inactive = score below 0.9); details: mRNA level, 48 h; actives raise or lower the signal
Summary of the method: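 Differentiated HepaRG cells, ~100,000/well, were exposed for 48 h in serum-free induction medium with 0.5% DMSO to 8-point half-log series topping at 100 uM, in duplicate. mRNA measured by Fluidigm TaqMan qRT-PCR, normalized to ACTB, GAPDH and POLR2A.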

[3] = read-out: X-box binding protein 1 (XBP1), XBP1 (gene 7494); test: LTEA_HepaRG_XBP1: Life Technologies and Expression Analysis (LTEA) Assay for X-box binding protein 1 (XBP1) using HepaRG (AID 2283540; active = hit-call score of the fitted dose curve at least 0.9, where 1 is the maximum; inactive = score below 0.9); details: mRNA level, 48 h; actives raise or lower the signal
Summary of the method: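 Differentiated human HepaRG cells in serum-free induction medium exposed 48 h in duplicate to eight half-log concentrations up to 100 uM in 0.5% DMSO. XBP1 mRNA measured by Fluidigm TaqMan qRT-PCR, normalized to ACTB, GAPDH, POLR2A; bidirectional fitting against DMSO.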

[4] = LTEA_HepaRG_LDH_cytotoxicity: Cytotoxicity Assessment in the Life Technologies and Expression Analysis (LTEA) Assay (AID 2283563)
Summary of the method: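 Differentiated HepaRG cells in serum-free induction medium, exposed 48 h in duplicate to 8 half-log concentrations up to 100 uM in 0.5% DMSO. Cytotoxicity from LDH measured in spent medium, fit relative to DMSO.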

[5] = ATG_XTT_Cytotoxicity: Cytotoxicity Assessment in the Attagene TRANS-FACTORIAL HepG2 Assay (AID 2283584)
Summary of the method: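 HepG2 cells transiently transfected with GAL4-UAS multiple reporter units, dosed 24 h; cytotoxicity read by XTT as loss of signal versus DMSO baseline.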

[6] = Tanguay_ZF_120hpf_MORT_legacy: (Legacy) Oregon State University Tanguay Lab 120 Hour Post-fertilization zebrafish Assay for Mortality (AID 2283633);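 for AC50: fitted as increase in binary mortality versus DMSO negative control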
Summary of the method: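 Dechorionated Tropical 5D wild-type zebrafish embryos, one per well from 6 hpf, static exposure in 0.64% DMSO at 28C until 120 hpf. Mortality scored as binary by brightfield microscopy at 24 and 120 hpf.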

[7] = Tanguay_ZF_120hpf_YSE_legacy: (Legacy) Oregon State University Tanguay Lab 120 Hour Post-fertilization zebrafish Assay for Yolk Sac Edema (AID 2283634);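 for AC50: actives raise the incidence of yolk sac edema above the DMSO baseline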
Summary of the method: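 Dechorionated Tropical 5D wild-type zebrafish embryos were exposed statically, one per well, from 6 to 120 hpf at 28C in 0.64% DMSO. Yolk sac edema was scored present/absent by brightfield at 120 hpf, and dead embryos were excluded.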

[8] = Tanguay_ZF_120hpf_AXIS_legacy: (Legacy) Oregon State University Tanguay Lab 120 Hour Post-fertilization zebrafish Assay for Body Axis Malformation (AID 2283635);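 for AC50: potency for an increased fraction of larvae scored with body axis malformation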
Summary of the method: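 Dechorionated wild-type Tropical 5D zebrafish embryos, one per well, statically exposed from 6 hpf to 120 hpf at 28C in 0.64% DMSO final. Body axis malformation scored present/absent by brightfield microscopy at 120 hpf; dead embryos excluded.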

[9] = Tanguay_ZF_120hpf_EYE_legacy: (Legacy) Oregon State University Tanguay Lab 120 Hour Post-fertilization zebrafish Assay for Eye Malformation (AID 2283636);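 note: binary presence or absence of eye malformation scored by brightfield in 120 hpf larvae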
Summary of the method: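 Static waterborne exposure of dechorionated zebrafish embryos (strain Tropical 5D), 6 to 120 hpf, sealed plates at 28C, 0.64% DMSO vehicle. Eye malformation is scored as a binary endpoint, with gain of signal analysed relative to DMSO.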

[10] = Tanguay_ZF_120hpf_SNOU_legacy: (Legacy) Oregon State University Tanguay Lab 120 Hour Post-fertilization zebrafish Assay for Snout Malformation (AID 2283637)
Summary of the method: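 Dechorionated zebrafish, individually housed from 6 hpf in covered, sealed wells at 28C with 0.64% DMSO vehicle, were examined at 120 hpf for snout malformation. Responses were binary and analysed positive-direction relative to DMSO.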

[11] = read-out: Cellular tumor antigen p53 (Homo sapiens) (UniProt P04637); test: LTEA_HepaRG_TP53: Life Technologies and Expression Analysis (LTEA) Assay for Tumor Protein P53 (TP53) using HepaRG (AID 2283537; active = hit-call score of the fitted dose curve at least 0.9, where 1 is the maximum; inactive = score below 0.9); details: mRNA level, 48 h; actives raise or lower the signal
Summary of the method: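 TP53 transcript measured by qRT-PCR, normalized to three housekeeping genes, after 48 h treatment of human HepaRG cultures with chemicals from 100 uM downward in half-log steps (0.5% DMSO vehicle, serum-free induction medium). Up- or down-regulation fitted against DMSO.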

[12] = target: Cellular tumor antigen p53 (Homo sapiens) (UniProt P04637); test: TOX21_p53_BLA_p2_ratio: Tox21 HCT-116 p53 Agonism Beta-lactamase Assay, Ratio, Phase 2 (AID 2283592)
Chain of Cellular tumor antigen p53 (Homo sapiens) (P04637 whole entry, looked up): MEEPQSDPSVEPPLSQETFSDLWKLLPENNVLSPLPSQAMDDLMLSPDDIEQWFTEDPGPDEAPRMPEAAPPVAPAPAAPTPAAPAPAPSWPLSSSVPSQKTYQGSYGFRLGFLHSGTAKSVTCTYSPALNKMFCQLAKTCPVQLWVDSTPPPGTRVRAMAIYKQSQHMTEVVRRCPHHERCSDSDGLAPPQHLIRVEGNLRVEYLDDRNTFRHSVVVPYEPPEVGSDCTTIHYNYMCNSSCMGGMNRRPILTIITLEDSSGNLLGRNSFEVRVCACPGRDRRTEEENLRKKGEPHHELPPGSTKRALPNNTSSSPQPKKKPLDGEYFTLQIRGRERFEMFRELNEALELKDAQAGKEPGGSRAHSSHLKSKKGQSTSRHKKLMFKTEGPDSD
Summary of the method: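 First, HCT116 reporter cells settle for 5 h at 37C. Next, DMSO compound solutions are pinned in (217-fold dilution) and left 16 h. Finally, CCF4-AM substrate is loaded 2 h at room temperature and the 460/530 nm ratio read.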

[13] = TOX21_p53_BLA_p3_viability: Viability Assessment in the Tox21 HCT-116 p53 Agonism Beta-lactamase Assay, Phase 3 (AID 2283593);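 note: cells exposed to compound for 16 h before reading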
Summary of the method: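 HCT-116 cells (4000/well) rested 5 h at 37C, then got DMSO compounds by pin tool (217-fold dilution) for 16 h at 37C, 5% CO2. After the bla read, CellTiter-Glo was added and luminescence read at 30 min, room temperature.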

[14] = target: Cellular tumor antigen p53 (Homo sapiens) (UniProt P04637); test: TOX21_p53_BLA_p3_ratio: Tox21 HCT-116 p53 Agonism Beta-lactamase Assay, Ratio, Phase 3 (AID 2283596)
Summary of the method: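 Cells were seeded at 4000/well, rested 5 h at 37C, then dosed with DMSO compound solutions (217-fold dilution) for 16 h. CCF4-AM substrate was loaded for 2 h at room temperature, and the 460/530 nm emission ratio was fitted for gain of signal versus DMSO.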

[15] = TOX21_p53_BLA_p5_viability: Viability Assessment in the Tox21 HCT-116 p53 Agonism Beta-lactamase Assay, Phase 5 (AID 2283600)
Summary of the method: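 Decreased CellTiter-Glo luminescence denotes lost viability. Exposure: 16 h at 37C, 5% CO2, with compounds from DMSO stocks diluted 217-fold in wells of 4000 cells.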

[16] = target: Cellular tumor antigen p53 (Homo sapiens) (UniProt P04637); test: TOX21_p53_BLA_p4_ratio: Tox21 HCT-116 p53 Agonism Beta-lactamase Assay, Ratio, Phase 4 (AID 2283601)
Summary of the method: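 HCT116 cells carrying an inducible beta-lactamase reporter were plated at 4000 cells/well, rested 5 h, then exposed to compounds in DMSO (217-fold dilution) for 16 h at 37C. CCF4-AM substrate was loaded 2 h at room temperature; 460/530 nm emission ratio scored gain-of-signal versus DMSO.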

[17] = TOX21_p53_BLA_p2_viability: Viability Assessment in the Tox21 HCT-116 p53 Agonism Beta-lactamase Assay, Phase 2 (AID 2283591);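 note: actives lower the ATP signal meaning cytotoxicity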
Summary of the method: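 HCT-116 p53-bla cells (4000/well) rested 5 h at 37C, then received compounds in DMSO (217-fold dilution) for 16 h at 37C, 5% CO2. After the CCF4 read, CellTiter-Glo was added; ATP luminescence was read after 30 min at room temperature.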

[18] = TOX21_p53_BLA_p4_viability: Viability Assessment in the Tox21 HCT-116 p53 Agonism Beta-lactamase Assay, Phase 4 (AID 2283597);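 note: hits lower the luminescence signal meaning cytotoxicity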
Summary of the method: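 4000 HCT116 cells per well; 5 h attachment; compounds from DMSO, 217-fold dilution; 16 h at 37C. Then CCF4-AM, 2 h RT, followed by CellTiter-Glo, 30 min RT, luminescence. Decrease = cytotoxicity.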

Measured: AC50

O=C(Oc1ccccc1)c1cccc(C(=O)Oc2ccccc2)c1
inactive: [1] | [2] | [3] | [4] | [5] | [6] | [7] | [8] | [9] | [10]

Cc1cn([C@H]2C=C[C@@H](CO)O2)c(=O)[nH]c1=O
inactive: [1] | [2] | [3] | [4] | [5] | [6] | [7] | [8] | [9] | [10]

CC(=O)OC1CC(C)OC(C)O1 (stereo unspecified)
inactive: [1] | [2] | [3] | [4] | [5] | [6] | [7] | [8] | [9] | [10]

CC(N)=O
inactive: [1] | [2] | [3] | [4] | [5] | [6] | [7] | [8] | [9] | [10]

CCCCC(CC)CO (stereo unspecified)
not listed: [4] | [17] | [18]
inactive: all other assays above

CCCCCCCCCC[N+](C)(C)[O-]
not listed: [4] | [8] | [17] | [18]
inactive: all other assays above

CC(C)c1cccc(C(C)C)c1NC(=O)NS(=O)(=O)c1cc(C(C)(C)O)co1
inactive: [11] | [1] | [2] | [3] | [4] | [16] | [6] | [7] | [9] | [10]

CCCCCCCCCCCCCCOS(=O)(=O)O
active: [17] 74.2 µM | [18] 73.1 µM | [15] 68.3 µM | [16] 78.4 µM | [6] 27.8 µM | [7] 10.8 µM | [8] 31.5 µM | [9] 26.1 µM | [10] 24.7 µM
inactive: [11] | [1] | [2] | [3] | [5] | [12] | [13] | [14]

Cc1c(C)c2c(c(C)c1O)CCC(C)(COc1ccc(CC3SC(=O)NC3=O)cc1)O2 (stereo unspecified)
active: [17] 74.4 µM and 37.1 µM | [12] 15.4 µM and 28.5 µM | [13] 73.8 µM | [14] 28.1 µM and 26 µM | [18] 66.4 µM and 34.8 µM | [15] 87 µM | [16] 76 µM and 35.5 µM
inactive: [11] | [1] | [2] | [3] | [15] | [6] | [7] | [8] | [9] | [10]

Cn1cnc2c1c(=O)[nH]c(=O)n2C
inactive: [1] | [2] | [3] | [4] | [5] | [6] | [7] | [8] | [9] | [10]

CC(C)(C)c1ccccc1
active: [6] 13.1 µM | [10] 5.01 µM
not listed: [4] | [12] | [16] | [17]
inactive: all other assays above

N[C@@H](Cc1c[nH]c2ccccc12)C(=O)O
inactive: [1] | [2] | [3] | [4] | [5] | [6] | [7] | [9]

CC(=O)OCC(COC(C)=O)OC(C)=O
inactive: [1] | [2] | [3] | [4] | [5] | [6] | [7] | [9] | [10]

O=C(NS(=O)(=O)/C=C/c1cccs1)c1ccc(F)cc1Br
active: [1] 14 µM
inactive: [2] | [3] | [4] | [6] | [7] | [8] | [9] | [10]

CC(=O)[C@@]1(O)CC[C@H]2[C@@H]3CCC4=CC(=O)CC[C@]4(C)[C@H]3CC[C@@]21C
inactive: [1] | [2] | [3] | [5] | [6] | [7] | [8] | [9] | [10]

CCCCCCC(C=O)=Cc1ccccc1
inactive: [1] | [2] | [3] | [4] | [5] | [6] | [7] | [8] | [9] | [10]

Nc1nc(=S)c2[nH]cnc2[nH]1
active: [2] 5.91 µM | [3] 15.7 µM
inactive: [1] | [5] | [6] | [7] | [8] | [9] | [10]
